In PubChem BioAssay (EPA / NIEHS) one finds outcome and AC50 data, which are given here for eleven compounds.

Conditions in all cases: primary human HUVEC with PBMC; actives raise or lower the signal
Read-out in test [1]: Monocyte Chemoattractant Protein-1 (MCP1), CCL2 (gene 6347)
Description: BSK_LPS_MCP1: BioMAP Diversity Plus: LPS Assay for Monocyte Chemoattractant Protein-1 (MCP1) Biomarker Activity (AID 2283081).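 For AC50: co-culture stimulated with LPS; secreted MCP-1 protein quantified by ELISA in culture supernatant.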 The essentials: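 HUVEC plus PBMC co-culture (human primary cells, LPS system) exposed to test chemical for 24 h; MCP-1 measured by ELISA. Bidirectional curve fitting against DMSO baseline; parallel SRB total-protein staining flags overt cytotoxicity.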

Test [2] can be described thus: BSK_LPS_PGE2: BioMAP Diversity Plus: LPS Assay for Prostaglandin E2 (PGE2) Biomarker Activity (AID 2283082). In short, it runs like this: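 PGE2 release measured by ELISA in an LPS-activated co-culture of human umbilical vein endothelial cells and peripheral blood mononuclear cells, read at 24 h post-dosing. DMSO served as baseline for bidirectional curve fitting.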

Read-out in test [3]: Macrophage colony-stimulating factor (MCSF), CSF1 (gene 1435)
Description: BSK_LPS_MCSF: BioMAP Diversity Plus: LPS Assay for Macrophage colony-stimulating factor (MCSF) Biomarker Activity (AID 2283083). In short, it runs like this:
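Human umbilical vein endothelial cells co-cultured with peripheral blood mononuclear cells were exposed to compound for 24 h. M-CSF levels were measured by ELISA, and bidirectional curve fitting used DMSO as the negative control and baseline.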

Read-out in test [4]: Tissue Factor, F3 (gene 2152)
Briefly: BSK_LPS_TissueFactor: BioMAP Diversity Plus: LPS Assay for Tissue Factor Biomarker Activity (AID 2283084). The essentials:
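Human umbilical vein endothelial cells co-cultured with peripheral blood mononuclear cells were dosed and stimulated with LPS. Cell-surface CD142 was quantified by ELISA at 24 h. Activity was fitted bidirectionally against DMSO baseline.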

Read-out in test [5]: Tumor necrosis factor (Homo sapiens) (UniProt P01375)
Briefly: BSK_LPS_TNFa: BioMAP Diversity Plus: LPS Assay for Tumour Necrosis Factor alpha (TNFa) Biomarker Activity (AID 2283085). The essentials: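 TNFa was quantified by ELISA in LPS-activated co-cultures of human endothelial cells and PBMC, 24 h post-dosing. Both increases and decreases versus DMSO were fitted.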

Read-out in test [6]: Vascular cell adhesion molecule 1 (VCAM1), VCAM1 (gene 7412)
Description: BSK_LPS_VCAM1: BioMAP Diversity Plus: LPS Assay for Vascular cell adhesion molecule 1 (VCAM1) Biomarker Activity (AID 2283086). In short, it runs like this: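 VCAM-1 quantified by ELISA in an LPS-activated co-culture of human endothelial cells and peripheral blood mononuclear cells, read 24 h post-treatment. Fitted in both directions versus DMSO; parallel SRB staining flags overt cytotoxicity.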

Read-out in test [7]: CD38, CD38 (gene 952)
Briefly: BSK_SAg_CD38: BioMAP Diversity Plus: SAg Assay for CD38 Biomarker Activity (AID 2283087). In short, it runs like this: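 CD38 quantified by ELISA (fluorescence) in a superantigen-activated endothelial cell–PBMC co-culture at 24 h post-dose. Activity fitted in both directions relative to DMSO; parallel SRB and Alamar Blue cytotoxicity read-outs.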

Read-out in test [8]: CD40, CD40 (gene 958)
Description: BSK_SAg_CD40: BioMAP Diversity Plus: SAg Assay for CD40 Biomarker Activity (AID 2283088). The essentials: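 Human umbilical vein endothelial cells co-cultured with PBMC; CD40 levels measured by ELISA with fluorescence read-out 24 h after chemical dosing. Gain or loss of signal fitted bidirectionally against DMSO baseline.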

Read-out in test [9]: CD69, CD69 (gene 969)
Briefly: BSK_SAg_CD69: BioMAP Diversity Plus: SAg Assay for CD69 Biomarker Activity (AID 2283089).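 For AC50: cell surface CD69 protein quantified by ELISA with fluorescence detection.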 In short, it runs like this: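 Primary human vascular co-culture (umbilical vein endothelium with peripheral blood mononuclear cells) exposed to test chemical for 24 h. CD69 levels quantified by fluorescence ELISA; DMSO served as negative control for bidirectional fitting.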

Read-out in test [10]: Monocyte Chemoattractant Protein-1 (MCP1), CCL2 (gene 6347)
Description: BSK_SAg_MCP1: BioMAP Diversity Plus: SAg Assay for Monocyte Chemoattractant Protein-1 (MCP1) Biomarker Activity (AID 2283090). The essentials: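 Values derive from bidirectional fitting of ELISA-measured MCP1 against DMSO controls. Readings were taken 24 h after dosing human vascular endothelial cells co-cultured with peripheral blood mononuclear cells under superantigen stimulation.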

Molecules are shown by their SMILES. Activity calls are given as the source filed them. Rule for the calls: active = hit-call score of the fitted dose curve at least 0.9, where 1 is the maximum; inactive = score below 0.9.

Chain of Tumor necrosis factor (Homo sapiens) (P01375 whole entry, looked up): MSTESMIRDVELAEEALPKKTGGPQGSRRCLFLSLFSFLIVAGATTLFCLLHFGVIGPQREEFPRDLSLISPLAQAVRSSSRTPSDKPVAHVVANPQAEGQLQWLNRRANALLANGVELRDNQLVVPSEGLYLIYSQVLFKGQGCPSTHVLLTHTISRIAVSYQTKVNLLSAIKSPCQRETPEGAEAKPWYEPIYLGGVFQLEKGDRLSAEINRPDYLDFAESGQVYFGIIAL

For `Cc1ccc(Cl)cc1`, the result in test [1], in test [2], in [3], in test [4], in [5] and in [6] was inactive. In addition, the result in test [7], in [8], in [9] and in [10] was inactive.

The term AC50 denotes the concentration at which the activity in the assay is half-maximal. In the case of `CCc1c(C(=O)NN2CCCCC2)nn(-c2ccc(Cl)cc2Cl)c1-c1ccc(Br)cc1`, the AC50 is 8.8 µM (active) in test [1]; 15.3 µM (active) in test [2]; 20 µM (active) in test [3]; 6.19 µM (active) in test [6]; 11.5 µM (active) in test [7]; 12.2 µM (active) in test [8]. The half-maximal activity concentration (AC50) in [9] was 10.3 µM (active); in test [10] it was 8.24 µM (active). Besides, the result in test [4] and in [5] was inactive.

Consider `CCCCCCC(=O)OCC`, for which the outcome in test [1], in [2], in [3], in test [4], in test [5] and in test [6] was inactive. For the same compound, the result in test [7], in test [8], in [9] and in [10] was inactive.

Take `CCCCCC(=O)O`: the outcome in test [1], in [2], in test [3], in [4], in [5] and in test [6] was inactive. Moreover, the result in [7], in [8], in [9] and in [10] was inactive.

`Cc1nc(-c2ccc3c(c2)CCN(CCC2CCC(NC(=O)/C=C/c4ccc(F)cc4)CC2)CC3)no1` (stereo not given): the outcome in test [1], in [4], in test [5], in test [9] and in test [10] was inactive. The AC50 in [2] was 1.45 µM (active); in test [3], 9.3 µM (active); in [6], 9.3 µM (active); in test [7], 9.3 µM (active); in test [8], 6.43 µM (active).

Turning to `CC1(C)NC(=O)NC1=O`, the result in test [1], in [2], in [3], in [4], in test [5] and in test [6] was inactive. Further, the result in [7], in test [8], in [9] and in test [10] was inactive.

Consider `Cc1c(C(=O)O)c(O)cc2c1C(=O)c1c(O)c([C@@H]3O[C@H](CO)[C@@H](O)[C@H](O)[C@H]3O)c(O)c(O)c1C2=O`, for which the outcome in [1], in test [2], in test [3], in [4], in test [5] and in [6] was inactive. Besides, the result in [7], in [8], in [9] and in test [10] was inactive.

On to `CC=Cc1ccc(O)c(OC)c1`, for which the outcome in test [1], in [3], in test [5], in test [6], in test [7] and in [8] was inactive. Also, the outcome in [9] and in [10] was inactive. The AC50 was 6.95 µM (active) in test [2] and 2.82 µM (active) in test [4].

Turning to `CCCCCCCCCCC`, the result in [1], in [2], in test [3], in [4], in test [5] and in test [6] was inactive. The outcome in test [7], in test [8], in test [9] and in test [10] was inactive.

In the case of `NCCO`, the result in test [1], in test [2], in test [3], in test [4], in test [5] and in test [6] was inactive. Besides, the result in test [7], in test [8], in [9] and in test [10] was inactive.

For `COc1cc(C=O)ccc1O`, the result in [1], in test [2], in [3], in [4], in [5] and in test [6] was inactive. In addition, the outcome in [7], in test [8], in test [9] and in [10] was inactive.
